# Laboratory results as given in the supplement of paper PMC9433436.
# ± gives the standard deviation of the averaged measurements. In all, about 4,100 sequences were measured (“relative kcat/Km (krel) vs genomic leader AAAGAU”: median about 1.7, highest 2% from about 6.5 on). The sample as a whole holds a higher share of the highest values than the screen did.
# Target: T1, E. coli RNase P holoenzyme (M1 P RNA + rnpA protein) (UniProt P0A7Y8)
# T1 sequence: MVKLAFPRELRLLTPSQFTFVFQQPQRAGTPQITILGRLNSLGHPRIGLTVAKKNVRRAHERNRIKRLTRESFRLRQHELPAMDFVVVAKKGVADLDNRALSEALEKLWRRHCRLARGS
# Test: relative kcat/Km (krel) vs genomic leader AAAGAU (relative (reference leader = 1)); higher = faster RNase P cleavage
# Protocol: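 HTS-Kin: a pool of ptRNA-Met (21C construct) with all 4096 combinations of 5' leader nucleotides N(-6) to N(-1) was processed in vitro by E. coli RNase P (P RNA + rnpA/C5 protein) under multiple-turnover conditions at 37 C, pH 8, 17.5 mM MgCl2. Residual substrate was Illumina-sequenced at several fractions reacted, and relative kcat/Km (krel) was computed by internal competition kinetics, calibrated to the genomic leader (AAAGAU = 1). The listed hexamer is the varied N(-6)..N(-1) leader (DNA letters), and it sits between a fixed 5' stem-loop flank (GCAUGCACGAAAGUGCGUGCUAUGAA) and the mature tRNA-Met starting GGCUACGUAGCUCAGUUGG. Two technical replicates are averaged.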
# [1] = fraction of substrate reacted: ~9-10% (9.79% repeat 1, 9.1% repeat 2)
# [2] = fraction of substrate reacted: ~13-16% (15.68% repeat 1, 13.17% repeat 2)
# [3] = fraction of substrate reacted: ~26-29% (28.66% repeat 1, 26.4% repeat 2)
Sequence,relative kcat/Km [1],relative kcat/Km [2],relative kcat/Km [3]
CAACAG,,,1 ± 0.52
GCCAAC,1.34 ± 0.25,1.28 ± 1.1,3.94 ± 1
CGCAAT,1.86 ± 0.36,2.82 ± 1.1,4.14 ± 1.8
CATCAA,2.69 ± 0.095,3.35 ± 0.32,4.59 ± 1.9
TACTTT,3.77 ± 1.4,4.69 ± 0.54,6.8 ± 3.1
TTCCAT,4.71 ± 0.96,7.43 ± 1.3,10.3 ± 4.6
TTGTTC,1.96 ± 0.092,2.08 ± 0.17,3.27 ± 1.5
TACCAG,2.73 ± 1.4,2.64 ± 1.1,4.81 ± 1.2
CAGTGA,1.48 ± 0.7,2.14 ± 0.58,3.05 ± 0.86
CCACAC,1.98 ± 0.78,2.63 ± 0.9,3.97 ± 1.5
TATTAC,3.92 ± 1.1,5.68 ± 0.93,7.86 ± 3.4
CTTTAA,3.07 ± 1.6,3.8 ± 0.23,5.72 ± 2
TACGCC,3.64 ± 0.043,5.35 ± 1.7,7.66 ± 3.3
GTTTAT,3.69 ± 0.5,5.18 ± 1.8,8 ± 3.7
GACGAA,3.75 ± 1.5,6.07 ± 1.1,8.11 ± 2.6
CCTAAA,2.53 ± 1.5,2.31 ± 0.051,3.14 ± 0.82
CGTCCT,2.14 ± 0.34,2.06 ± 0.17,3 ± 1.2
AACTTC,3.37 ± 1.2,3.49 ± 0.17,4.33 ± 1.5
TGGAGG,,,0.887 ± 0.34
TACTAG,3.46 ± 2,3.248 ± 0.0033,5.53 ± 2
TTTCAG,2.51 ± 2.3,1.83 ± 0.22,3.23 ± 0.79
GCCTGG,,,0.776 ± 0.2
TGAATC,1.86 ± 0.16,1.84 ± 0.4,2.53 ± 0.78
GGAAGA,2.26 ± 0.31,2.24 ± 0.41,3.83 ± 0.61
CCGCGC,2.23 ± 0.85,1.53 ± 0.98,1.76 ± 0.15
ATTTAT,3.82 ± 1.8,4.84 ± 0.46,7.02 ± 3
ATCGCG,2.62 ± 1.1,1.7 ± 0.89,3.07 ± 0.91

Sequence,relative kcat/Km [1],relative kcat/Km [2],relative kcat/Km [3]
GAACAG,,0.667 ± 0.64,1.66 ± 0.19
CAACCC,1.41 ± 0.43,1.26 ± 0.56,1.22 ± 0.096
TTTTAA,4.32 ± 1.7,4.88 ± 0.61,6.68 ± 2.5
TTCCCT,3.18 ± 0.59,4.37 ± 1.1,6.18 ± 2.6
TTCTGC,4.12 ± 0.25,5.95 ± 2.2,8.28 ± 3.5
ACGTAT,2.73 ± 1.2,3.73 ± 1.2,5 ± 1.8
TAACAG,,1.33 ± 0.61,2.19 ± 0.52
TACTGC,3.83 ± 1.5,4.1 ± 0.86,5.96 ± 1.5
TGCATC,2.12 ± 1.2,1.5 ± 0.48,2.05 ± 0.7
AACCAT,2.62 ± 1.1,2.62 ± 0.3,4.77 ± 2
GGTTAT,0.926 ± 0.33,1.69 ± 0.19,2.83 ± 1.2
TCCGCT,2.17 ± 0.033,2.55 ± 2,3.65 ± 1.5
CTCCAA,4.23 ± 2.1,4.62 ± 0.048,6.98 ± 2.8
TCCTGC,4.64 ± 1.6,5.78 ± 1.5,7.5 ± 3.9
CGCTGA,1.89 ± 0.05,2.02 ± 1,3.55 ± 0.89
GGCCGC,1.55 ± 0.064,1.97 ± 0.17,3.73 ± 0.94
AACTAA,2.93 ± 0.16,4.29 ± 1.7,6.5 ± 3.1
AACTGG,,,0.249 ± 0.046
GTTACA,1.9 ± 0.82,2.16 ± 0.12,3.09 ± 1.2
CGTTGT,0.465 ± 0.32,,1.21 ± 0.9
CTTTTA,2.68 ± 0.65,2.79 ± 0.91,3.18 ± 1.2
CCCTAC,4.32 ± 1.6,5.08 ± 2.3,7.32 ± 3.6
CCTTAT,3.19 ± 0.95,4.47 ± 0.36,6.48 ± 2.4
CCCATA,2.83 ± 1.3,3.03 ± 0.6,4.43 ± 1.7
TTGTAG,2.4 ± 1.1,1.92 ± 0.36,3.78 ± 0.77
TACTTC,4.11 ± 1.8,4.99 ± 1.3,6.85 ± 2.9
